CIT2-GFP yeast: modulators of CIT2-GFP expression in yeast, primary screen, S. cerevisiae, GFP fusion, multiplex flow cytometry, MLPCN library; S. cerevisiae CIT2-GFP strain, 3 h; 100 means same as DMSO wells; 320,000 tested, 0.065% active; GFP response vs DMSO, % at 10 µM;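 active means GFP response relative to DMSO above a set limit, near the screen mean plus 3 SD, cut at about 150% in these data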;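 further: ratio of well median GFP fluorescence to mean of DMSO wells on the plate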
MEP2-GFP yeast: modulators of MEP2-GFP levels in yeast, primary screen, S. cerevisiae, multiplex flow cytometry, MLPCN library | AID 2016, 2009 | S. cerevisiae MEP2-GFP strain, 3 h; 100% = DMSO control level | GFP response vs DMSO, % at 10 µM | 330,000 tested, 0.51% active;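 active means GFP response versus DMSO above a set limit, roughly screen mean plus 3 SD, cut at about 180% in these data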;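 further: median GFP fluorescence of the barcode-gated MEP2-GFP cells per well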
AGP1 TOR yeast: modulators of AGP1-GFP expression in yeast TOR pathway, primary screen, cell-based, multiplex flow cytometry, S. cerevisiae, MLPCN library; 3 h; GFP as percent of DMSO wells; GFP response vs DMSO, % at 10 µM; 320,000 tested, 0.02% active;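 active means GFP response relative to DMSO above a set limit, near screen average plus 3 SD, cut at about 150% in these data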;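 further: median GFP channel fluorescence of the gated AGP1 strain per well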
VLA-4 inh: inhibition in human VLA-4 binding assay, primary screen, VLA-4 allosteric modulator project, MLPCN library, flow cytometry, VLA-4 expressing cells; 330,000 tested, 0.2% active; inhibition, % (about 7 µM as worked out from the volumes in the protocol); ligand binding flow cytometry; Integrin alpha-4 (Homo sapiens), P13612; in the data active means inhibition above about 50%
Target sequence (P13612 whole entry, looked up): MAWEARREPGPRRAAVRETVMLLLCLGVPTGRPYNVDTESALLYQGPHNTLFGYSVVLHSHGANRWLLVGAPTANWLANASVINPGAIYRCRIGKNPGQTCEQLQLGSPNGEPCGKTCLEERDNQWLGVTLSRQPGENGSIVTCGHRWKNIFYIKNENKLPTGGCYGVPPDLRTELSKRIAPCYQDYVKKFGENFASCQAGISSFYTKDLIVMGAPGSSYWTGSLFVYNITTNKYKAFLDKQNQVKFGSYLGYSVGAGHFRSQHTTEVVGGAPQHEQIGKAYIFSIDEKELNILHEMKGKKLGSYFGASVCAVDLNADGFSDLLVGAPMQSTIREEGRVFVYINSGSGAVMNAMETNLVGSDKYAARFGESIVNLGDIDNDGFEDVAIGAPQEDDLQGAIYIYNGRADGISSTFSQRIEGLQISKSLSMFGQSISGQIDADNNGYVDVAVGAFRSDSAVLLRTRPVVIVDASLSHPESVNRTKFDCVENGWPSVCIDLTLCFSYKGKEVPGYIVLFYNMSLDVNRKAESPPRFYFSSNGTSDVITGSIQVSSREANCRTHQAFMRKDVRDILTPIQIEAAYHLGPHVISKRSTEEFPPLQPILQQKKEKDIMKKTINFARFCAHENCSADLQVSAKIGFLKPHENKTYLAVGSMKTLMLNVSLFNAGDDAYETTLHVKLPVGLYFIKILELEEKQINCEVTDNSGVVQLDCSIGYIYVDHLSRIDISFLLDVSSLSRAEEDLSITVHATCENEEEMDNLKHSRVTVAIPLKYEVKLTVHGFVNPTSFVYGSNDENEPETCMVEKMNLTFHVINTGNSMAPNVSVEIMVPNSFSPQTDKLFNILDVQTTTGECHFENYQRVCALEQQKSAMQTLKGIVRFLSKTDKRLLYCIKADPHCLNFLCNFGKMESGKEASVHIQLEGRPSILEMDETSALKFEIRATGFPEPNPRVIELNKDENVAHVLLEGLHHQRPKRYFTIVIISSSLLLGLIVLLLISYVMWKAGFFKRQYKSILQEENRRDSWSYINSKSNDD
RPL19A-GFP yeast: RPL19A-GFP expression modulators in yeast, primary screen, cell-based, S. cerevisiae, multiplex flow cytometry, MLPCN; S. cerevisiae RPL19A-GFP strain, 3 h; active compounds read low; percent response vs DMSO, % at 10 µM; 330,000 tested, 0.3% active;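 active means percent response vs DMSO below 50%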;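 further: median channel GFP fluorescence of the barcoded RPL19A-GFP strain; lower means less RPL19A-GFP as with rapamycin TOR inhibition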
LAP4-GFP MLPCN: modulators of LAP4-GFP expression in yeast, primary screen, S. cerevisiae, multiplex flow cytometry, MLPCN library; 3 h; median GFP as percent of DMSO wells; GFP response vs DMSO, % at 10 µM; 320,000 tested, 0.34% active;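 active means GFP response vs DMSO above a set limit, about the screen mean plus 3 SD, cut at about 150% in these data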
VLA-4 mod pick: retest of VLA-4 allosteric modulators, confirmation, cell-based, cherry-picked plates, U937, HUTS-21 LIBS antibody | U937 cells, HUTS-21 LIBS mAb binding, flow cytometry; LDV ligand present at threefold Kd | shares compounds with VLA-4 inh | inhibition, % at 6.7 µM | AID 2813, 2010 | 1,300 tested, 2% active; in the data active means inhibition above about 40%
Each line names hits and unclear results; the compound was inactive in the other large screens (follow-up assays come after a bar, where shown). Most compounds without a hit are left out; they make up all but 1.1% or so of the library.

O=C1Cc2cc(S(=O)(=O)NCc3ccc(F)cc3)ccc2N1	none | VLA-4 mod pick inactive
Cc1nn(C)c(C)c1S(=O)(=O)N(CC(=O)NCc1ccco1)c1ccc(C(C)C)cc1	VLA-4 inh 64 | VLA-4 mod pick inactive
COCCCN(CC(=O)NCc1ccccc1)S(=O)(=O)c1ccc(C)cc1	none | VLA-4 mod pick inactive
CCCC[C@@H]1C=C(C(=O)O)[C@H](c2ccc3c(c2)OCO3)N1S(=O)(=O)c1ccc(C)cc1	none | VLA-4 mod pick inactive
CCOc1ccc(CN(CCO)CCO)cc1[N+](=O)[O-]	VLA-4 inh 90.3 | VLA-4 mod pick inactive
Cc1cc(OC(=O)c2ccccc2C)c([N+](=O)[O-])c(=O)[nH]1	none
CC(C)CCN(CC(=O)NCc1ccc(F)cc1)S(=O)(=O)c1ccccc1F	none | VLA-4 mod pick inactive
Cc1ccc(C(=O)c2cc([N+](=O)[O-])ccc2N2CC(C)OC(C)C2)cc1 (stereo not drawn)	none | VLA-4 mod pick inactive
COc1cccc(CNC(=O)Nc2cccs2)c1	VLA-4 inh 92 | VLA-4 mod pick inactive
CSc1nc(Sc2ccc(Cl)cc2)c2ccccc2n1	none
O=C(c1ccc2ccccc2n1)N1CCN(c2ccccc2)CC1	none
COc1ccc(-c2c(C)nn3c(C)cc(C)nc23)cc1	none
COc1cccc(C2CC(=O)Nc3cc(OC)c(OC)c(OC)c32)c1OC (stereo not drawn)	none | VLA-4 mod pick inactive
CCOC(=O)C1CCCN(C2CC(=O)N(c3ccc(C)c(C)c3)C2=O)C1 (stereo not drawn)	none | VLA-4 mod pick inactive
Cc1c(NC(=O)COc2ncnc3c(Cl)cc(Cl)cc23)c(=O)n(-c2ccccc2)n1C	none | VLA-4 mod pick inactive
COCCN1C=C2C(=O)C(C)(OC(=O)c3cccs3)C(=O)C=C2C=C1CCCC(=O)OC (stereo not drawn)	VLA-4 inh 49.7 | VLA-4 mod pick inactive
COc1ccc(C)cc1NC(=O)Nc1ccccc1	VLA-4 inh 49.8 (no result: RPL19A-GFP yeast) | VLA-4 mod pick inactive
Nc1ncnc2c1c(-c1ccc(Oc3ccccc3)cc1)cn2C1CCCC1	none
Nc1nnc(SCC(=O)Nc2cc(C(F)(F)F)ccc2N2CCOCC2)s1	none (no result: AGP1 TOR yeast)
Cc1cc(OC(C)C(=O)N(Cc2ccco2)C2CCS(=O)(=O)C2)cc(C)c1Cl (stereo not drawn)	none
COCCNC(=O)c1ccc(S(=O)(=O)N2CCCc3ccccc32)cc1	none | VLA-4 mod pick inactive
COc1cccc(CNS(=O)(=O)c2ccc3c(c2)N(C(C)=O)CCO3)c1	none
C=CC[n+]1c(C)csc1Nc1ccc(C)cc1	VLA-4 inh 51.6 | VLA-4 mod pick inactive
C[C@H](CO)N1C[C@H](C)[C@@H](CN(C)C(=O)Nc2ccc(C(F)(F)F)cc2)Oc2ccc(NS(=O)(=O)c3cn(C)cn3)cc2C1=O	none
Cc1ccc(-c2nn3c(-c4ccco4)nnc3c3ccccc23)cc1S(=O)(=O)NCC1CCCO1 (stereo not drawn)	none | VLA-4 mod pick inactive
CC(=O)c1ccc(Nc2nc(N3CCOCC3)nc(N3CCOCC3)n2)cc1	none
O=C(CNS(=O)(=O)c1ccc(Br)cc1)OCc1cc(=O)n2cc(Br)ccc2n1	none | VLA-4 mod pick inactive
COc1ccc2c(C)cc(SCC(=O)Nc3c(C)n(C)n(-c4ccccc4)c3=O)nc2c1	VLA-4 inh 94 | VLA-4 mod pick inactive
CCOc1cc(C(=O)N(C)Cc2cc3cc(OC)ccc3[nH]c2=O)cc(OCC)c1OCC	none
CCn1c(Cc2ccccc2)nnc1SCc1ccc([N+](=O)[O-])cc1	none
Cc1ccc(CNC(=O)CCCc2cn(C)c3ccccc23)cc1	none | VLA-4 mod pick inactive
CCOc1ccccc1NC(=O)C1CCCN(S(=O)(=O)c2ccc3c(c2)C(C)(C)C(=O)N3C)C1 (stereo not drawn)	VLA-4 inh 49.5 | VLA-4 mod pick inactive
O=C(CNC(=O)c1ccccc1F)OCc1nc2ccccc2s1	none
CC(=O)Nc1ccc(C2=NN(c3ccccc3)C(c3ccccc3)C2)cc1 (stereo not drawn)	none
COCCNC(=O)C1CCCN(S(=O)(=O)c2ccc3c(c2)CC(C)N3C(=O)C2CC2)C1 (stereo not drawn)	none
COc1ccc(N2CCN(C(=O)c3ccc4ccccc4n3)CC2)cc1	none | VLA-4 mod pick inactive
C=CCn1c(O)c(C2=c3ccccc3=NC2=O)c2ccccc21	VLA-4 inh 51 | VLA-4 mod pick inactive
COCCCNC(=O)Cn1nnc(-c2ccc(NC(=O)c3ccccc3F)cc2)n1	none
O=C(c1cc(-c2cccs2)nc2ccccc12)N1CCN(S(=O)(=O)c2ccccc2)CC1	none | VLA-4 mod pick inactive
CSc1ncccc1C(=O)OCc1c(F)cccc1Cl	none
COC(=O)c1ccncc1C(=O)Nc1ccc(Oc2ncc(C(F)(F)F)cc2Cl)cc1	VLA-4 inh 49.9 | VLA-4 mod pick inactive
N=c1n(CCO)c2ccccc2n1CCOc1ccc(Cl)cc1Cl	VLA-4 inh 54 | VLA-4 mod pick inactive
O=C(CCc1nc2ccccc2s1)c1ccccc1	none

Assay outcomes (PubChem BioAssay)
